Data reported in paper PMC4336329 (PLoS ONE, 2015).
In all, about 310,000 compounds went through this assay and about 14,000 (4.5%) showed an effect of 50% or more. Effects have a minus sign here. The sample as a whole holds a higher share of strong results than the screen did.

molecular target: human ether-à-go-go-related gene (hERG) potassium channel (human, UniProt Q12809); test: primary screen, population patch clamp on CHO cells stably expressing hERG; higher = less effect of the substance
Sequence (Q12809 whole entry, looked up): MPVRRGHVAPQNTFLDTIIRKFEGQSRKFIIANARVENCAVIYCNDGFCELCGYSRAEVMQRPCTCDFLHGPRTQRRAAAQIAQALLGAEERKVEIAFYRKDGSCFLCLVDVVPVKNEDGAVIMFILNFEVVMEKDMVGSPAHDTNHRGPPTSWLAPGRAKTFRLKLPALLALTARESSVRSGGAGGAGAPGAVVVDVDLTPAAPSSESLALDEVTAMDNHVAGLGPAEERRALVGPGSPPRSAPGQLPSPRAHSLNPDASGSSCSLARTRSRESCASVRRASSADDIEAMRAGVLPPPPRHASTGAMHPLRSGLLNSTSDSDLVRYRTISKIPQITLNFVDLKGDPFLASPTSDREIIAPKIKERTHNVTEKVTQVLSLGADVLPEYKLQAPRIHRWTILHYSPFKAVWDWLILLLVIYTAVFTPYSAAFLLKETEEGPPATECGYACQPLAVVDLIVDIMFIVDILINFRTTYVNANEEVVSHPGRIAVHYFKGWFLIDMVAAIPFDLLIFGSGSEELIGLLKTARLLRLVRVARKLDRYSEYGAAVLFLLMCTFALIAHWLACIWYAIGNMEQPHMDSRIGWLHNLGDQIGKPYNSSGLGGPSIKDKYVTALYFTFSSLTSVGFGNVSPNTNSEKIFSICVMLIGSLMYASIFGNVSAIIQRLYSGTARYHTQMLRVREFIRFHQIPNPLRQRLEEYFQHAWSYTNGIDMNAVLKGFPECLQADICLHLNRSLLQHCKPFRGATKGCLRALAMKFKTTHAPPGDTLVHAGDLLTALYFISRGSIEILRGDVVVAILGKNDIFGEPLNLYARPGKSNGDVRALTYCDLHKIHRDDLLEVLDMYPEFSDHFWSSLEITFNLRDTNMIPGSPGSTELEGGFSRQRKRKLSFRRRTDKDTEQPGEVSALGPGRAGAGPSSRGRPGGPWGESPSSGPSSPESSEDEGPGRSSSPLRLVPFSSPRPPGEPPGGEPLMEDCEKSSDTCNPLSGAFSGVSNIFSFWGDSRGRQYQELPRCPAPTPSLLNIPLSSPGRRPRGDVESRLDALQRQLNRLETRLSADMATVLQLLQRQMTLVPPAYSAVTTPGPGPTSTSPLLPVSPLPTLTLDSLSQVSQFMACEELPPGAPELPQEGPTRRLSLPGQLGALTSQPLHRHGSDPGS
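Also: peak tail current of the secondary pulse compared with the same well before compound.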

| Structure (SMILES) | hERG current change (%, negative = inhibition) at 10uM |
| --- | --- |
| CC(=O)c1cccc(CN2CCCC(C(=O)Nc3cccc(-n4cccn4)c3)C2)c1 (centres unmarked) | -23.9% |
| COc1ccc2c(c1)CCc1c(C(=O)N3CCCC3)noc1-2 | -7.79% |
| Cc1cc(/C(=N/O)C(C)(C)NO)ccc1Cl | 5.73% |
| CCC/C(O)=C1\C(=O)CC(C)(C)CC1=Nc1ccccc1OC | -13.4% |
| CCOC(=O)C1(Cc2ccc(Cl)cc2)CCN(C(C)CCn2cccn2)CC1 (centres unmarked) | -87.2% |
| CCN1CCc2c(sc(NC(=O)c3ccc4ccccc4c3)c2C(N)=O)C1.Cl | 7.59% |
| O=c1cc(CN2CCCCC2)nc(C2CC2)[nH]1 | -2.2% |
| CN(C)c1cccc(C(=O)Nc2ccc(N3CCOCC3)cc2)c1 | 2.06% |
| C/C(=N\NC(=O)CNC(=O)c1ccc2c(c1)OCCO2)c1ccco1 | 10.7% |
| CCCC(=O)OCCn1c(Br)nc2c1c(=O)[nH]c(=O)n2C | 16.9% |
| O=c1[nH]c2ccc(S(=O)(=O)N3CCN(Cc4ccccc4)CC3)cc2[nH]c1=O | -1.75% |
| C=CCOc1ccccc1/C=N/NC(=O)c1ccc(Cl)cc1Cl | -6.98% |
| CCN(CC)S(=O)(=O)c1ccc(NC(=O)Cc2cccs2)cc1 | 5.81% |
| COc1cccc(CNC(=O)C2CCN(c3ncnc4c3nc3n4CCCCC3)CC2)c1 | 16.7% |
| NC(=O)c1nsc(C(=O)N(Cc2cccnc2)C(C(=O)NCc2ccc(F)cc2)c2ccc(F)cc2)c1N (centres unmarked) | 0.71% |
| CCOCC(=O)Nc1nnc(SCCOC)s1 | -0.419% |
| CCCNC(=O)c1nc2ncc(Br)cn2n1 | -31.1% |
| O=C(NCc1ccc(F)cc1)c1cccnc1 | 9.37% |
| Cc1cc(Cl)ccc1OCCCC(=O)N1CCOCC1 | -25% |
| O=[N+]([O-])c1ccc(C[n+]2cccc3ccccc32)cc1.[Cl-] | -3.07% |
| Cc1ccc(N2C(=O)C(Cl)=C(N3CCOCC3)C2=O)c(C)c1 | 14.6% |
| CCOC(=O)c1[nH]c2ccccc2c1NC(=O)COC | -4.53% |
| CCOC(=O)CC1COCCN1C(=O)c1cc(COc2ccc(F)c(F)c2)on1 (centres unmarked) | -61.5% |

| Structure (SMILES) | hERG current change (%, negative = inhibition) at 10uM |
| --- | --- |
| Cc1ccc(S(=O)(=O)Cc2ccc(C(=O)NCCCN3CCN(C)CC3)o2)cc1 | 15.6% |
| Cc1cccc(NC(=O)/C=C/c2ccc3c(c2)OCO3)n1 | 19.1% |
| CCOC(=O)c1sc(NC(=O)C(CC)Sc2nnc3c4ccccc4n(CC)c3n2)nc1C (centres unmarked) | -59.4% |
| COC(=O)[C@H](C)NC(=O)Nc1cc(OC)ccc1OC | -8.76% |
| Cc1ccccc1C(=O)NC(=S)NCc1cccnc1 | 31.9% |
| CCc1noc(C)c1C(=O)Nc1ccc(C)c(S(=O)(=O)N2CCCCCC2)c1 | -45.6% |
| CC1(C)Cc2c(C#N)c(NCCN3CCOCC3)nc(-c3ccccc3)c2CO1 | -17.1% |
| CN(C)c1cccc(C(=O)N2CCC(n3nccc3NC(=O)C3CCOC3)CC2)c1 (centres unmarked) | 3.5% |
| COc1ccc(Nc2nc(N3CCCCC3)nc(N3CCCCC3)n2)c(OC)c1 | 15.2% |
| C/C(=N\Nc1nc2ccccc2[nH]1)c1ccc(C)o1 | -17.7% |
| CCCC(=O)Nc1nc2c(c(=O)[nH]1)CCCC2 | 10.2% |
| C=CCNc1scc(-c2ccccc2)[n+]1CC=C.[Br-] | -21.4% |
| Cc1ccc(O)c(C2=Nc3ccccc3N=C(c3cccs3)C2)c1 | 12% |
| Cc1ccn(CCNC(=O)C2CCC(=O)N(Cc3ccc(Cl)cc3)C2)n1 (centres unmarked) | -3.57% |
| O=C1N=C(N2CCOCC2)S/C1=C\c1ccccc1OS(=O)(=O)c1ccccc1 | 0.61% |
| O=C1CC(c2ccc(F)cc2)CC2=C1C=Nc1ccccc1N2 (centres unmarked) | -72.8% |
| Cc1ccc(C(C(=O)NC2CCCCC2)N(Cc2ccco2)C(=O)C2COc3ccccc3O2)o1 (centres unmarked) | -6.27% |
| Cc1oc(-c2ccccc2)nc1CS(=O)CC(=O)N1CCc2ccccc2C1 (centres unmarked) | -20.5% |
| O=C(c1cccs1)N1CCN(Cc2ccccc2)CC1 | -12.2% |
| C/C(=C\c1ccccc1)CN1CCN(c2ccccc2)CC1 | -3.31% |
| C=CCN(C(=O)c1ccc(Cl)cc1)c1ccccc1C(=O)NCC(=O)O | 21.1% |
| Cc1cc(C=C(C#N)C#N)ccc1N1CCCC1 | -65% |
| Cc1ccccc1Nc1nnc(-c2ccc(C(=O)NCCO)cc2)c2ccccc12 | -65.9% |

| Structure (SMILES) | hERG current change (%, negative = inhibition) at 10uM |
| --- | --- |
| Cl.c1ccc(CN2CCN(c3nc(N4CCOCC4)c4ccccc4n3)CC2)cc1 | -70.3% |
| O=C(NCc1ccc2c(c1)OCO2)c1ccc(CS(=O)(=O)c2cccc(C(F)(F)F)c2)o1 | -24.2% |
| CC(=O)c1ccc(N2CCN(S(=O)(=O)c3ccc4c(c3)NC(=O)CC(=O)N4)CC2)cc1 | 13.4% |
| Cc1cc(C(=O)N/N=C/c2sccc2C)no1 | 17.2% |
| Cc1ccc(CN2CC3CC(C2)c2cccc(=O)n2C3)cc1 (centres unmarked) | -5.29% |
| O=C(O)c1ccc(NS(=O)(=O)c2ccc(Cl)cc2)cc1 | 0.513% |
| C=CCN(c1ccccc1)S(=O)(=O)c1cccc(C(=O)NC2CCC(O)CC2)c1 (centres unmarked) | -7.48% |
| Cc1nnsc1C(=O)Nc1ccccc1 | 18.2% |
| Cc1[nH]n(-c2ccc([N+](=O)[O-])cc2)c(=O)c1C=NCCc1c[nH]c2ccccc12 | 13.2% |
| O=S1(=O)N=C(N(CCO)/N=C/c2ccc(Cl)cc2)c2ccccc21 | 4.3% |
| COc1ccc(C(CNS(=O)(=O)c2ccccc2)N2CCN(C)CC2)cc1 (centres unmarked) | -35.7% |
| Cc1ccc(C(=O)CSc2nc3ccccc3c(=O)n2N)o1 | -1.95% |
| NC(=O)c1cc(S(=O)(=O)N2CCN(c3ccc([N+](=O)[O-])cc3)CC2)cs1 | -74.4% |
| COCCN1C=C2C(=O)C(C)(OC(=O)CCC(=O)OC)C(=O)C(Br)=C2C=C1c1ccc(OC)cc1 (centres unmarked) | 7.96% |
| CC(=O)Nc1ccccc1NC(=O)C/C(C)=N/NC(=O)c1ccccn1 | 16.1% |
| Cc1ccc(NC(=S)N(CCCN2CCOCC2)Cc2cccs2)c(C)c1 | -11.7% |
| CCN(CC(=O)NCc1ccc(F)cc1)CC(=O)Nc1ccc(S(=O)(=O)N2CCCC2)cc1 | -22.8% |
| CCN(CC)C(=O)CSc1nc2c(sc(=S)n2Cc2ccco2)c(=O)n1-c1ccccc1 | -29.4% |
| COc1ccc(C)cc1NC(=O)C(NCC1CCCO1)c1ccccc1 (centres unmarked) | -51.4% |
| CCCNC(=O)c1nn2cc(Br)cnc2c1Br | -69.2% |
| CCC/C(O)=C1\C(=O)CC(c2ccccc2)CC1=NCCc1c(C)[nH]c2ccccc12 (centres unmarked) | -39.3% |
| CCOc1cc(/C=N/NC(=O)Cc2ccc(C(F)(F)F)cc2[N+](=O)[O-])c(Br)cc1OC | 8.3% |
| O=C(NCC1CCOCC1)c1ccc2nc(Cc3cccc(Cl)c3)oc2c1 | -12.8% |

| Structure (SMILES) | hERG current change (%, negative = inhibition) at 10uM |
| --- | --- |
| COc1ccc(Nc2nc(N3CCCC3)nc3ccccc23)c(OC)c1 | -44.6% |
| COc1ccccc1-n1cnc2cc(NS(=O)(=O)c3ccccc3)ccc21 | -57.5% |
| Cc1ccc(S(=O)(=O)N(Cc2cccnc2)Cc2cc3ccccc3[nH]c2=O)cc1 | -19.5% |
| CC[C@H]1CN(C)C[C@@]2(C(=O)OC)Cc3c([nH]c4ccccc34)C(=O)C[C@@H]12 | 9.71% |
| Cc1nnsc1S(=O)c1ccc(Br)cc1 (centres unmarked) | -1.16% |
| COc1ccc(Cn2c(=O)[nH]c3cc(C(=O)Nc4ccccc4C)ccc32)cc1 | 2.66% |
| Cc1ccc(-c2ccc(/C=N/NC(=O)CN3CCCC3)o2)cc1Cl | -90.2% |
| CCN(CC(=O)NCc1cccs1)S(=O)(=O)c1ccc(C(C)C)cc1 | -53.3% |
| CN1CCN(S(=O)(=O)c2ccc(N(C)CC(=O)Nc3ccc(F)cc3)nc2)CC1 | -4.31% |
| O=C(CSc1nc2ccccc2n1CC(=O)N1CCCC1)Nc1ccc2c(c1)OCO2 | -37.7% |
| Cc1nc2ccc(NC(=O)c3nn(CC(C)C)c(=O)c4ccccc34)cc2s1 | -26% |
| CCOC(=O)C1(Cc2cccc(OC)c2)CCN(Cc2cccc(OC)c2O)CC1 | -66% |
| Brc1cccc(-c2nnc3sc(CN4CCCCC4)cn23)c1 | -11% |
| CCOC(=O)C1CCN(C2=NC(=O)/C(=C/c3ccccc3OC)S2)CC1 | -22.9% |
| Cc1ccc(CSc2nnc(-c3ccncc3)n2C)cc1 | 4.36% |
| COc1ccccc1C(=O)Nc1ccnn1C1CCN(Cc2cnc(N(C)C)s2)CC1 | -65% |
| CN(CC(=O)Nc1cccc(F)c1)C(=O)/C=C/c1cn(Cc2ccccc2)nc1-c1cccnc1 | -48.8% |
| OC(COC(c1ccc(Cl)cc1)c1ccc(Cl)cc1)CN1CCCC1 (centres unmarked) | -77.4% |
| COc1ccccc1N1CCN(C2CCCN(Cc3ccc(Cl)cc3)C2)CC1 (centres unmarked) | -41.1% |
| CN1CCN(S(=O)(=O)c2ccc([N+](=O)[O-])cc2)CC1 | -14.6% |
| COc1cc(NC(=O)c2cc([N+](=O)[O-])ccc2NC(=O)CNC2CCCCC2C)cc(OC)c1 (centres unmarked) | 20.3% |
| Cc1occc1C(=O)NNC1=CC(=O)CC(C)(C)C1 | 13.3% |
| CCOC(=O)c1oc2ccccc2c1NC(=O)COc1ccc(F)cc1 | 14% |
